High-throughput results as filed in PubChem BioAssay.
Rows were chosen to be rich in hits. Some 3.4% of all compounds tested hit in one or more screens of this group.
Ecoli rRNA inh – selective bacterial rRNA inhibition in E. coli | E. coli WT GFP vs humanized-ribosome RFP mutants, fluorescence, 24 h; active compounds read low; DMSO median 0, no signal -100 | GFP signal change (wild-type ribosome), % (concentration not given with the values) | actives 1.6% (n = 350,000) | AID 720706;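 active = significant combined selectivity score with lowered wild-type GFP, culture density cut under 30%, mutant RFP and density less affected; inactive = any of these conditions unmet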
PGC1a acetyl inh – PGC1a acetylation modulation, inhibitor mode; AID 651687; actives 0.17% (n = 350,000); inhibition, % at 15.6 µM; U2OS PGC1a acetylation, AlphaScreen anti-acetyl-lysine; with virally co-expressed GCN5 acetyltransferase;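 active = every replicate shows inhibition of at least 40%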
PAX8 reporter – inhibitors of PAX8 transcriptional activity in RMG-I cells | RMG-I TPO-luciferase reporter, SteadyGlo, 24 h | inhibition, % at 12.6 µM | actives 1.2% (n = 360,000);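 active = mean replicate inhibition at least 60% with every replicate also reaching 60%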;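 note: luciferase light reporting Pax8 driven TPO promoter activity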
SIRT5 inh – blocks human SIRT5 desuccinylation of peptide | actives 1.1% (n = 330,000) | inhibition, % at 15 µM | Purified SirT5, succinyl-peptide AMC, trypsin-coupled fluorescence; in the data active = inhibition above about 15%
Target sequence (Q9NXA8 whole entry, looked up): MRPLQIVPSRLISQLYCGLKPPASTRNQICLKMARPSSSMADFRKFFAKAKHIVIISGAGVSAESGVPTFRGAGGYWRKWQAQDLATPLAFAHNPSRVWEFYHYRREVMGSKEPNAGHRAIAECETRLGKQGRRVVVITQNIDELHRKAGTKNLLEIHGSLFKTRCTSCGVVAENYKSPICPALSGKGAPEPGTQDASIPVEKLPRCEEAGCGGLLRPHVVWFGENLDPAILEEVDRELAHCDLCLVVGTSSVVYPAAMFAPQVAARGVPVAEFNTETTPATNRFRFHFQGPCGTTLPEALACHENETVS
EWS-Fli block – blocks EWS/Fli oncoprotein-driven transcription; actives 0.67% (n = 350,000); inhibition, % at 12.6 µM; A673 NR0B1-luciferase reporter, viability-normalised;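 active = mean inhibition of at least 50% after viability correction, with every replicate also passing that limit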;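 note: firefly luciferase signal divided by Alamar Blue viability fluorescence both relative to DMSO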
LGR2 antag – blocks bursicon-induced cAMP signaling via Drosophila LGR2. HEK293 LGR2, CRE-luciferase, bursicon-stimulated, 4 h. inhibition, % at 9.99 µM. actives 0.35% (n = 380,000). AID 720647;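 active = drop in luminescence signal, shown as inhibition above about 50% in the replicate tests, limit read from the data, passing the limit was not always enough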;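 note: agonist challenge used bursicon conditioned medium at about half maximal strength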
Of the large screens only hits and unclear results are named; the others gave an inactive call; ! = not active in a repeat.

CC(C)NC(=O)N1CCCCN2[C@H](C1)[C@@H](c1ccc(C#CC3CC3)cc1)[C@@H]2CO	SIRT5 inh 22.4
COc1ccc(/C=N/Nc2nc(NCc3ccco3)nc(Nc3ccc(OC)cc3)n2)cc1	none
CN1c2ccc(-c3ccc(F)cc3)cc2[C@@H]2[C@@H](CCN2C(=O)Nc2ccc(F)cc2)[C@@H]1CO	none (no result: SIRT5 inh)
Cc1ccccc1S(=O)(=O)N1CC(=O)N2[C@@H](CO)[C@H](c3ccc(C#CCC4CCCC4)cc3)[C@@H]2C1	SIRT5 inh 16.3
COc1cccc(NC(=O)N2CC(=O)N3[C@H](CO)[C@H](c4ccc(C#CC5CCCC5)cc4)[C@@H]3C2)c1	none
COCC(=O)N1C[C@H](C)[C@@H](OC)CN(C)C(=O)c2ccc(NC(=O)c3ccc(F)cc3)cc2OC[C@H]1C	none
Cc1noc(/C=C/N(C)C)c1S(=O)(=O)N1CCCC(C(=O)N2CCCCC2)C1 (centres undefined)	SIRT5 inh 17.2 (no result: PGC1a acetyl inh, LGR2 antag)
C[C@H](O)C#Cc1cnc2c(c1)C(=O)N([C@@H](C)CO)C[C@H](C)[C@H](CN(C)C(=O)CC1CC1)O2	none (no result: PAX8 reporter)
Cc1c(C)c2ccc(OCC(=O)Nc3ccccn3)c(C)c2oc1=O	LGR2 antag 100.1 (no result: PGC1a acetyl inh, EWS-Fli block)
Cc1ccc(S(=O)(=O)N(C)C[C@@H]2OCCCC[C@@H](C)Oc3ccc(NS(=O)(=O)c4cccs4)cc3C(=O)N([C@H](C)CO)C[C@@H]2C)cc1	none
O=C(NCc1nc2ccccc2[nH]1)C1=C[C@@H](c2ccc(Br)cc2)C[C@@H](OCc2ccc(CO)cc2)O1	PAX8 reporter 85!
Nc1c(C(=O)N2CCOCC2)sc2nc3c(cc12)CCCC3	PAX8 reporter 71, LGR2 antag 71
COC(=O)c1ccc2nc(-c3ccc(OC)c(OC)c3)c(Cc3ccccc3C(F)(F)F)n2c1	SIRT5 inh 22 (no result: PGC1a acetyl inh)
C/C(=N\NC(=O)c1nn(C)cc1Br)c1cccc(NC(=O)C(C)(C)C)c1	none (no result: Ecoli rRNA inh, PAX8 reporter, SIRT5 inh, EWS-Fli block, LGR2 antag)
Cc1ccc(/C=C2\C(=O)ON=C2c2ccccc2)o1	SIRT5 inh 15
COC(=O)C[C@H]1CC[C@H]2[C@@H](COc3ccc(NC(=O)Nc4cccc(C#N)c4)cc3C(=O)N2C)O1	none (no result: PAX8 reporter)
C[C@@H]1CN([C@H](C)CO)C(=O)c2cc(NC(=O)Nc3ccc(F)cc3)ccc2O[C@@H](C)CCCCO[C@H]1CN(C)Cc1ccc2c(c1)OCO2	PAX8 reporter 66.4, EWS-Fli block 68.1
COc1ccc2c3c(n(C)c2c1)[C@@H](CO)N(C(C)=O)CC31CCN(Cc2cncnc2)CC1	none (no result: PGC1a acetyl inh, PAX8 reporter, SIRT5 inh, EWS-Fli block, LGR2 antag)
Cc1ccc(S(=O)(=O)Nc2ccc3c(c2)C(=O)N([C@@H](C)CO)C[C@@H](C)[C@H](CN(C)S(=O)(=O)c2cccs2)OCCCC[C@H](C)O3)cc1	none
C[C@H](O)[C@@H]1CN2CCc3c([nH]c4ccc(-c5ccc6c(c5)OCO6)cc34)[C@@H]2C[C@@H]1N(C)C(=O)NC1CCCCC1	Ecoli rRNA inh -52.3, PAX8 reporter 89.6
C[C@@H]1CN([C@@H](C)CO)S(=O)(=O)c2ccc(C#CC3CCCC3)cc2O[C@H]1CN(C)Cc1cccnc1	PAX8 reporter 84
CN(C)C(=O)C[C@@H]1C[C@H]2c3cc(NC(=O)C4CCOCC4)ccc3O[C@H]2[C@H](CO)O1	none
COCC(=O)N1C[C@H](C)[C@H](OC)CN(C)C(=O)c2ccc(NC(=O)c3ccc(OC)cc3)cc2OC[C@@H]1C	none
Cc1ccc(-c2cc3onc(-c4ccccc4)c3c(=O)n2C)cc1	EWS-Fli block 80, LGR2 antag 85 (no result: PGC1a acetyl inh)
O=C1CN(S(=O)(=O)Cc2ccccc2)C[C@@H]2[C@H](c3ccc(C#Cc4ccc(F)cc4)cc3)[C@H](CO)N12	PAX8 reporter 80.2
COc1ccccc1/C=C(/C(=O)OCC(=O)NCc1ccccc1)c1ccccc1	PGC1a acetyl inh 91.9 (no result: Ecoli rRNA inh, SIRT5 inh, EWS-Fli block)
CCN(CC)C(=O)COc1ccc2c(-c3ccc(OC)cc3)cc(=O)oc2c1	Ecoli rRNA inh -22 (no result: PGC1a acetyl inh)
C=C(CC)C(=O)c1ccc(OCC(=O)O)c(Cl)c1Cl	PAX8 reporter 81 (no result: Ecoli rRNA inh)
CCCCCN=Cc1c(C)[nH]n(-c2nc3ccccc3s2)c1=O	LGR2 antag 60 (no result: EWS-Fli block)
C=CCN1C(=O)/C(=C/c2ccc(OC(C)=O)c(OCC)c2[N+](=O)[O-])SC1=S	PAX8 reporter 99.6 (no result: PGC1a acetyl inh)
C[C@H](CO)N1C[C@H](C)[C@@H](CN(C)Cc2cncnc2)Oc2ncc(-c3ccc(F)cc3)cc2C1=O	none (no result: PAX8 reporter)
O=C1CN(S(=O)(=O)c2cccc(F)c2)C[C@@H]2[C@H](c3ccc(-c4ccccc4)cc3)[C@H](CO)N12	none
O=C(NNC(=S)NC(=O)c1ccccc1[N+](=O)[O-])c1ccccc1[N+](=O)[O-]	Ecoli rRNA inh -26 (no result: PAX8 reporter)
O=C(NCC1CCCO1)C(=Cc1cccc([N+](=O)[O-])c1)C(=O)NCC1CCCO1 (centres undefined)	PAX8 reporter 98 (no result: PGC1a acetyl inh)
C[C@@H]1CN([C@H](C)CO)C(=O)c2cc(C#CC3CC3)cnc2O[C@@H]1CN(C)C(=O)C1CCCCC1	none (no result: PAX8 reporter, SIRT5 inh)
